Assay outcomes as filed in PubChem.
TSG101-PTAP inh: qHTS Assay for Iinhibitors of HIV-1 Budding by Blocking the Interaction of PTAP/TSG101 | Tumor susceptibility gene 101 protein (Homo sapiens), Q99816 | Fluorescence polarization, FITC-PTAP peptide / Tsg101 binding | Potency, µM (series often up to 115 µM), without a hit: at the highest dose activity change, negative = inhibition, most hits filed as inhibitors | 340,000 tested, under 10 active | AID 493005, 2010; active = well fitted inhibition curve with a large enough effect in the main read-out, with a control signal flat, not every such curve was filed as active; inconclusive = small, poorly fitted or top-dose-only effect, or effect the other way, or a change in a side signal; inactive = no such curve, though single readings can be large or run the other way; note: % of control where 0% means no effect
Target sequence (Q99816 whole entry, looked up): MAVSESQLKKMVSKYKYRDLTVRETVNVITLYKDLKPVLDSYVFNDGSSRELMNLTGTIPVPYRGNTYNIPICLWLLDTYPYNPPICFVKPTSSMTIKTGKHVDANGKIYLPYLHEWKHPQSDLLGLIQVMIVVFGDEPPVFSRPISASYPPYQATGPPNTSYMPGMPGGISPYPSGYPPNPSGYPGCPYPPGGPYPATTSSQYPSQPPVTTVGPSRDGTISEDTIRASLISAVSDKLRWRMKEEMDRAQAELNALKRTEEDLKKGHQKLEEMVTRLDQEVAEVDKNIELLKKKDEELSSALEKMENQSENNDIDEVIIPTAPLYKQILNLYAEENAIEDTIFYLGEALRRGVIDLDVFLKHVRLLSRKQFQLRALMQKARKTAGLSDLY
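Steps: Tsg101 binding domain dispensed (10 uM final), compounds pinned in DMSO, FITC-labeled PTAP-motif peptide added (50 nM final); after 20 min binding at room temperature, polarization measured.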
aSyn yeast inh: qHTS of alpha-syn Inhibitors. Yeast expressing alpha-synuclein, growth rescue, BacTiter-Glo, 24 h. Potency, µM (top dose mostly 46.1 µM), inactives show top-dose growth rescue (activation), usual class: activators. 0.14% of 370,000 active; note: % of control where 0% means no effect; nearly all actives have a fitted effect of over 65% in size
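Galactose-induced alpha-syn yeast (OD600=0.02, raffinose-pregrown) + pinned cpd, 24 hr, 30 deg C; growth by BacTiter-Glo luminescence. Growth restoration scores as activation.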
Abeta rescue: qHTS for compounds that reverse cellular toxicity of Amyloid beta (A-beta) peptide in yeast: Primary Screen; yeast expressing A-beta42, growth rescue, OD600, 48 h; response scale: 0% DMSO, 100% iron-clioquinol control; Potency, µM (series often up to 46.1 µM), usual class: activators; 0.063% of 410,000 active; AID 1347071, 2019; note: nearly all actives have a fitted effect of over 55% in size
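Growth rescue measured by 600 nm absorbance after 48 h yeast culture at 30 C with compound. Values normalized between DMSO and an equimolar ferric chloride plus clioquinol control.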
TDP43 rescue: qHTS of TDP-43 Inhibitors; TDP-43 expressing yeast growth rescue, BacTiter-Glo, 24 h; Potency, µM (titrated, usually from 46.1 µM), for inactives: at the top dose growth rescue (activation), hits mostly activators; 1.8% of 410,000 active; note: % of control where 0% means no effect; nearly all actives have a fitted effect of over 50% in size
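In this qHTS, compounds that restore growth of yeast expressing TDP-43 appear as activators. Cells (OD600=0.02, galactose medium, raffinose-pregrown) are incubated with compound 24 hr at 30 deg C and growth is quantified by BacTiter-Glo.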
FUS yeast rescue: qHTS for Suppressors of FUS Proteinopathy: Primary screen using FUS-linked yeast assay. S. cerevisiae FUS-expressing, growth rescue, OD600, 24 h. Potency, µM (series often up to 76.6 µM), usual class: activators. 0.24% of 390,000 active. AID 1347120, 2019;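 note: plate controls were DMSO vehicle for no effect and reference control for full effect; nearly all actives have a fitted effect of over 55% in size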
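Compound concentration series was pinned onto galactose-induced FUS-expressing yeast seeded at OD 0.005. Plates sat 24hr at 30C; absorbance at 600 nm gave growth. DMSO served as background control.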
Active calls of the source: *; i = inactive; ? = inconclusive; . = not tested or not shown; [ ] = remark or other dose. This is a sample that favours compounds with a hit; in the whole collection about 2.1% have one here. Unless noted, calls come from the whole dose curve; as a rule, active = well fitted curve in the direction sought with a large enough effect; inconclusive = small, poorly fitted or top-dose-only effect, or another doubt; inactive = no such curve, though single readings can be large; an effect the other way counts as inactive or inconclusive. Potency is the fitted concentration of half-maximal effect.

SMILES | TSG101-PTAP inh | aSyn yeast inh | Abeta rescue | TDP43 rescue | FUS yeast rescue
CC1(C(=O)O)CCCN(C(=O)C2(c3ccc(Cl)cc3)CCCC2)C1 (centres undefined) | . | -8% | i | 18µM* | i
CCc1nc(-c2ccc(C)c(S(=O)(=O)N3CCN(c4ccc(C(C)=O)cc4)CC3)c2)no1 | . | . | i | 15% | ?
Cc1nc2cc(Cl)c(Cl)cc2n1-c1ccccn1 | -3% | -3% | i | 13µM* | i
O=C(c1ccc(Cl)cc1)N1CCC(O)(CSc2ccc(Cl)cc2)CC1 | -3% | ? | i | 35µM* | i
COc1ccc2c(C)cc(SCC(=O)NC3CCCC3)nc2c1 | -3% | 11µM* | i | 19% | i
Cc1ccc(/C(N)=N/OC(=O)c2ccc(C)cc2Cl)cc1 | -1% | -37% | i | 4µM* | .
CN(C)c1ccc(NC(=O)CCSc2nc(-c3ccco3)cc(C(F)(F)F)n2)cc1 | . | . | i | 19% | i
O=C(O)c1ccc(Nc2nc(-c3ccccc3)cs2)cc1 | 1% | 13% | i | 1% | i
COc1cc(Cl)c(C)cc1NC(=O)c1cc2c(Cl)nc3ccc(C)cc3c2s1 | . | . | i | 20% | i
Nc1nc(-c2ccco2)nn1C(=O)c1ccc(F)cc1 | -4% | 4% | i | 11µM* | i
CC(C)(C)c1cc(NC(=O)COc2ccc(Br)cc2)n(-c2ccccc2)n1 | -4% | -3% | i | 20µM* | i
COC(=O)c1ccc(NC(=O)CN(Cc2ccccc2)S(=O)(=O)c2ccc(Cl)cc2)cc1 | . | . | i | 7% | i
CCOC(=O)c1sc(NC(=O)Nc2ccccc2F)nc1C | -5% | -1% | i | 16% | i
O=C(c1ccc(N2CCN(C(=O)c3ccccc3Br)CC2)cc1)c1cccc(F)c1 | 0% | 19% | i | 14µM* | i
CC1=Nc2cc(C(=O)NC3CCCC3)ccc2Sc2ccc(Br)cc21 | . | . | i | 4% | i
CCOC(=O)c1cc(S(=O)(=O)N2CCN(c3ccc(C)cc3C)CC2)[nH]n1 | . | . | i | 14µM* | ?
Cc1cccc(-n2ccnc2SCC(=O)Nc2ccc3c(c2)OCO3)c1 | . | 10% | i | 20µM* | i
COc1ccc(NC(=O)CSc2nc(C)cc(C)c2C(=O)Nc2cccc(C)c2)cc1 | . | . | i | 15% | i
COc1ccc(S(=O)(=O)NCCc2sc(-c3ccccc3)nc2C)cc1OC | . | 28% | i | 17% | i
CC(=O)Nc1cccc2c1Cc1cc([N+](=O)[O-])ccc1-2 | -4% | 9% | i | 10% | .
O=C([C@@H]1C[C@H]1c1ccccc1)N1CCC(Oc2cccnc2)CC1 | . | . | . | . | i
CC(C)c1ccc(/C=C/C2=NNC(=O)CC2)cc1 | -1% | 0% | i | 11µM* | i
O=C(CSc1nccn(-c2cccc(F)c2)c1=O)Nc1ccc(Cl)cc1F | 0% | -78% | i | 18µM* | i
Cc1ccccc1NS(=O)(=O)c1nnc(NC(=O)c2ccco2)s1 | . | . | i | 20% | i
CCOc1ccc(CCNC(=O)CCCc2nnc3n(C)c(=O)c4sccc4n23)cc1OCC | . | . | i | 7% | i
CC1(Cc2ccccc2F)C(=O)Nc2c(Cl)ccc(Cl)c21 (centres undefined) | . | 11µM* | i | 2% | i
CCCN1CCC(C(=O)NC(c2ccc(Cl)cc2)c2ccsc2)CC1 (centres undefined) | . | 3% | i | -16% | i
CCOC1=C2CN(S(=O)(=O)c3ccc(C)cc3)[C@@H](c3ccc(CC)cc3)C[C@H]2[C@H]2C(=O)N(c3ccccc3)C(=O)[C@H]2C1 | . | 2% | i | 6% | ?
Cc1ccc(C(=O)NC(=S)NNC(=O)COc2ccc([N+](=O)[O-])cc2)cc1 | -2% | 12% | ? | 20µM* | i
